# Inconclusive results are not listed. Activity calls are given as the source filed them. The calls were made as follows: active = hit-call score of the fitted dose curve at least 0.9, where 1 is the maximum; inconclusive = response in the unintended direction; inactive = score below 0.9.
# Biological target: Histone deacetylase 3 (Homo sapiens) (UniProt O15379)
# Experiment: NVS_ENZ_hHDAC3: NovaScreen (NVS) Enzymatic Assay for human Histone Deacetylase 3 (HDAC3) (AID 2283163)
# Method in brief: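 Recombinant human HDAC3 with fluorescent substrate, 1 h after dosing; product separated from substrate by electrophoretic mobility shift and read by fluorescence. Primary screen at 25 uM in duplicate; actives (e.g. ≥30% inhibition) retested in concentration-response up to 50 uM.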
# Histone deacetylase 3 (Homo sapiens), sequence (O15379 whole entry, looked up): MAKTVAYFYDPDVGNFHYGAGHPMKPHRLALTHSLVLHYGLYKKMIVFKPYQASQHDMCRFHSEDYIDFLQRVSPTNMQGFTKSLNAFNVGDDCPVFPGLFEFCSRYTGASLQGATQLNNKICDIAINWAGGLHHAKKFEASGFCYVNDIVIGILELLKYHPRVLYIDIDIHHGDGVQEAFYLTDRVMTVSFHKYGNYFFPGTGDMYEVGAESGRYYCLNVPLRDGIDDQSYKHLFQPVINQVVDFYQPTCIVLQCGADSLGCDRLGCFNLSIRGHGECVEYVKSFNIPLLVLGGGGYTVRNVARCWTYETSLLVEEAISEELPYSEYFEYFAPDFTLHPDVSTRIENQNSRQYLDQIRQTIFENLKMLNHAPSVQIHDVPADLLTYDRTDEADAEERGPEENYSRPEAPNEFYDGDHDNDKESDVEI
row,Compound,outcome
1,Nc1ccc(Cl)cc1N,inactive
2,Cn1cc(-c2ccccc2)c(=O)c(-c2cccc(C(F)(F)F)c2)c1,inactive
3,CCNS(=O)(=O)C(F)(F)C(F)(F)C(F)(F)C(F)(F)C(F)(F)C(F)(F)C(F)(F)C(F)(F)F,inactive

# Biological target: Glycogen synthase kinase-3 beta (Homo sapiens) (UniProt P49841)
# Experiment: NVS_ENZ_hGSK3b: NovaScreen (NVS) Enzymatic Assay for human Glycogen Synthase Kinase-3 beta (GSK3b) (AID 2283165)
# Method in brief: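 Recombinant enzyme with specific fluorescent substrate, 1 h, product separated by electrophoretic mobility shift. Primary duplicate screen at 25 uM; actives (e.g. 30% inhibition) followed in singleton concentration-response to 50 uM. Signal loss fitted versus DMSO.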
# Glycogen synthase kinase-3 beta (Homo sapiens), sequence (P49841 whole entry, looked up): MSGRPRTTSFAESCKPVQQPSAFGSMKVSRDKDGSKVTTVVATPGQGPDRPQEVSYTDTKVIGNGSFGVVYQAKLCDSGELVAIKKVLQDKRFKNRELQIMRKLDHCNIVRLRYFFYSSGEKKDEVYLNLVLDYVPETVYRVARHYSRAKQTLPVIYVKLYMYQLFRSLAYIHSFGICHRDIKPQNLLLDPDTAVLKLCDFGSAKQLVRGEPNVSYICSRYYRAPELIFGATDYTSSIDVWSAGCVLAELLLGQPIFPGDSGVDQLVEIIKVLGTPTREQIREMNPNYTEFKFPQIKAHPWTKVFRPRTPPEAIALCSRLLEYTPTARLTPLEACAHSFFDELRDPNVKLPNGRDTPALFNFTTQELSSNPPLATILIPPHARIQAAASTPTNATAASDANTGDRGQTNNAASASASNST
Compound,AC50,outcome
Cc1cccc(N)c1N,27.9 µM (active),–
CN(C)c1ccccc1,–,inactive
CCN(CC)CCO,–,inactive
CCOC(=O)[C@]1(c2ccccc2)Oc2ccccc2[C@@H]1N,–,inactive
Clc1ccccc1Cl,–,inactive
Nc1ccc(N=Nc2ccccc2)cc1,–,inactive
Nc1ccc(Cc2ccc(N)cc2)cc1,–,inactive
O=[N+]([O-])C(Br)(CO)CO,–,inactive
CC(O)CCO (stereo not given),–,inactive
OCCCl,–,inactive
Cc1ccc([N+](=O)[O-])cc1,–,inactive
CCN(CC)N=O,–,inactive
CN(C)[C@@H]1C(=O)C(C(N)=O)=C(O)[C@@]2(O)C(=O)C3=C(O)c4c(O)cccc4[C@@](C)(O)[C@H]3C[C@@H]12,25 µM (active),–
CCNS(=O)(=O)C(F)(F)C(F)(F)C(F)(F)C(F)(F)C(F)(F)C(F)(F)C(F)(F)C(F)(F)F,–,inactive
O=C(Oc1ccc(Br)cc1)N1CCN2CCC1CC2,–,inactive
CN(C)c1ccc(C(=O)c2ccc(N(C)C)cc2)cc1,–,inactive

# Biological target: human LYN Proto-Oncogene, Src family Tyrosine Kinase (LynA), LYN (gene 4067) (UniProt P07948)
# Experiment: NVS_ENZ_hLynA: NovaScreen (NVS) Enzymatic Assay for human LYN Proto-Oncogene, Src family Tyrosine Kinase (LynA) (AID 2283173)
# Method in brief: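 Recombinant kinase with fluorescent substrate; product separated from substrate by electrophoretic mobility shift and read 1 h after dosing. Duplicate screen at 25 uM, then concentration-response up to 50 uM; activity scored as signal loss against DMSO.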
# human LYN Proto-Oncogene, Src family Tyrosine Kinase (LynA), LYN (gene 4067), sequence (P07948 whole entry, looked up): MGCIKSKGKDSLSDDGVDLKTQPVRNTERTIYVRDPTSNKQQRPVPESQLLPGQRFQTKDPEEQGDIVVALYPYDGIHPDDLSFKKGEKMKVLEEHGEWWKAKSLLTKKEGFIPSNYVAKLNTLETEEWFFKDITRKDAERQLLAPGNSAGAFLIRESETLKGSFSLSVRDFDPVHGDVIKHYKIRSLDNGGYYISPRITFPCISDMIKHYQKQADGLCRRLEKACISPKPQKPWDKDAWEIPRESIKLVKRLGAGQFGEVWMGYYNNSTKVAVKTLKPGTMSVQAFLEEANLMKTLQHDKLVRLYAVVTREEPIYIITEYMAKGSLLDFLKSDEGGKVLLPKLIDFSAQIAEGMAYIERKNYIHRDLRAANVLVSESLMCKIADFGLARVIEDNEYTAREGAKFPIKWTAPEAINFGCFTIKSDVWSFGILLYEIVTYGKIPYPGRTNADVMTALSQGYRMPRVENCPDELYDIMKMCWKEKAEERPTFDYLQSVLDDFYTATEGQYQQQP
row,Compound,outcome
1,Clc1ccc(Cl)c(Cl)c1,inactive
2,c1ccc(NNc2ccccc2)cc1,inactive
3,CN(C)C(=O)Nc1ccc(Cl)cc1,inactive

# Biological target: human Mitogen-Activated Protein Kinase 1 (MAPK 1), MAPK1 (gene 5594) (UniProt P28482)
# Experiment: NVS_ENZ_hMAPK1: NovaScreen (NVS) Enzymatic Assay for human Mitogen-Activated Protein Kinase 1 (MAPK 1) (AID 2283175)
# Method in brief: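 Cell-free recombinant human MAPK1 enzymatic assay, fluorescence/electrophoretic mobility shift read at 1 h; loss of signal vs DMSO. Primary screen in duplicate at 25 uM; actives (e.g. ≥30% inhibition) run as concentration-response up to 50 uM.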
# human Mitogen-Activated Protein Kinase 1 (MAPK 1), MAPK1 (gene 5594), sequence (P28482 whole entry, looked up): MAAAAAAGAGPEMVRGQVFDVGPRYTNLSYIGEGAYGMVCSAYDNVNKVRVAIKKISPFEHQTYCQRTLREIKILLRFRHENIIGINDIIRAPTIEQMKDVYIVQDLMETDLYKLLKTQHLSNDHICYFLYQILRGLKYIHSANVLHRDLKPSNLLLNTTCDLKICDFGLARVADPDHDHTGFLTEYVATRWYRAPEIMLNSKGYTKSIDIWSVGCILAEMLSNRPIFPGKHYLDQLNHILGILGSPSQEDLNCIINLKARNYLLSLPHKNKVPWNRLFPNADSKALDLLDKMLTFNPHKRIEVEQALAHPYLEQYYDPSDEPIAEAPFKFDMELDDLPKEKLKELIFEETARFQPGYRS
Compound,outcome,AC50
O=C(Nc1ccccc1)c1ccccc1I,inactive,–
COC(=O)Nc1nc2ccccc2[nH]1,–,46.7 µM (active)
O=[N+]([O-])c1ccc(Oc2ccc(Cl)cc2Cl)cc1,inactive,–
O=C(Oc1ccc(Br)cc1)N1CCN2CCC1CC2,inactive,–
CN(C)C(=O)Nc1ccc(Cl)cc1,inactive,–

# Biological target: Mitogen-activated protein kinase 3 (Homo sapiens) (UniProt P27361)
# Experiment: NVS_ENZ_hMAPK3: NovaScreen (NVS) Enzymatic Assay for human Mitogen-Activated Protein Kinase 3 (MAPK 3) (AID 2283177)
# Method in brief: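 Cell-free enzymatic assay with recombinant protein and specific substrate; fluorescence and electrophoretic mobility shift read-out 1 h after dosing. Primary screen duplicate at 25 uM; actives then run in concentration-response up to 50 uM, loss of signal versus DMSO.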
# Mitogen-activated protein kinase 3 (Homo sapiens), sequence (P27361 whole entry, looked up): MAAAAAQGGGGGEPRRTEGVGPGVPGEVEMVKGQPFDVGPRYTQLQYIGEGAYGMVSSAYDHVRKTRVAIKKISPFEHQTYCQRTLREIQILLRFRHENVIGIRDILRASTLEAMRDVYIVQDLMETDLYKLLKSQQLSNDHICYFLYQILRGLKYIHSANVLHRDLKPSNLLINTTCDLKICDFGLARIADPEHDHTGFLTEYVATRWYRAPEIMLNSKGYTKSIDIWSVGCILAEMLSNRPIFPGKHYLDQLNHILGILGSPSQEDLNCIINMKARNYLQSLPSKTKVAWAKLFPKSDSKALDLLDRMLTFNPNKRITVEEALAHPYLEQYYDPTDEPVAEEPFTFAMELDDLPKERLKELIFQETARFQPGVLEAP
row,Compound,outcome
1,C[C@]12C=CC3=C4CCC(=O)C=C4CC[C@H]3[C@@H]1CC[C@@H]2O,inactive
2,COc1cc(C=O)cc2c1[C@H](COC(N)=O)[C@]1(OC(C)=O)ON2C[C@H]2[C@@H]1N2C(C)=O,inactive
3,CCNS(=O)(=O)C(F)(F)C(F)(F)C(F)(F)C(F)(F)C(F)(F)C(F)(F)C(F)(F)C(F)(F)F,inactive
